Reference: ChEMBL document CHEMBL4513146, “CO-ADD screening of Karazin Kharkiv National University (Ukraine) compounds”
Potency and affinity values are given separately.

System: Candida albicans
Details: Concentration 32 ug.mL-1; ASSAY_TEST Inhibition of Fungal Growth; detection method Absorption (OD530)

**Q.** CCOc1ccc(-n2ccn3c(SC(C)C(=O)Nc4ccc5c(c4)OCCO5)nnc3c2=O)cc1 (stereo not given) was tested. Which Inhibition did it give?
**A.** 0.98%

**Q.** CC(C)NC(=O)Cn1nc2nc(Nc3ccc(F)cc3)ccn2c1=O was tested. Which Inhibition did it give?
**A.** 2.08%

**Q.** With COc1ccc(-n2ccn3c(-c4ccc([N+](=O)[O-])cc4)nnc3c2=O)cc1Cl as the molecule, how does the Inhibition read?
**A.** 5.76%

**Q.** For CCc1ccc(NC(=O)Cn2nc3ccc(SC(C)(C)C)nn3c2=O)cc1, which Inhibition is on record?
**A.** 4.19%

**Q.** COc1cccc(CNC(=O)CSc2nnc3c4cc(-c5ccc(C)cc5)nn4ccn23)c1 was tested. Which Inhibition did it give?
**A.** 4.52%

**Q.** How did the Inhibition turn out when COc1ccc(C)cc1NC(=O)Cn1nc2c(N3CCSCC3)nc3ccccc3n2c1=O was run?
**A.** -2.66%

**Q.** Cc1nnc2c(=O)n(CC(=O)Nc3cccc(Br)c3)c3ccccc3n12 was tested. Which Inhibition did it give?
**A.** -0.15%

**Q.** CCOc1ccc(NC(=O)Cn2nc3c4cc(-c5ccc(Cl)cc5)nn4ccn3c2=O)cc1 was tested. Which Inhibition did it give?
**A.** 5.03%

**Q.** How did the Inhibition turn out when CCCN(C)c1nccn2c(=O)n(CC(=O)Nc3ccc(F)cc3)nc12 was run?
**A.** 1.98%

**Q.** How did the Inhibition turn out when COc1cccc(-n2ccn3c(SCC(=O)c4cc(C)ccc4C)nnc3c2=O)c1 was run?
**A.** 5.19%

**Q.** With COc1cc(NC(=O)Cn2nc3c(Oc4ccccc4)nccn3c2=O)cc(OC)c1OC as the molecule, how does the Inhibition read?
**A.** 3.29%

**Q.** Which Inhibition does the source give for COC(=O)c1ccc(Cn2nc3ccc(S(=O)(=O)N4CCCCCC4)cn3c2=O)o1 here?
**A.** -1.08%

**Q.** COc1cccc(Cn2nc3n(CCC(=O)NC4CCCCC4)c(=O)c4ccccc4n3c2=O)c1 was tested. Which Inhibition did it give?
**A.** 5.45%

**Q.** Which Inhibition does the source give for COc1ccccc1-n1ccn2c(SCc3ccccc3C)nnc2c1=O here?
**A.** 3.95%

**Q.** How did the Inhibition turn out when Cc1nnc2ccc(S(=O)(=O)N(CC(=O)OC(C)(C)C)c3ccc4c(c3)OCO4)cn12 was run?
**A.** 5.98%

**Q.** Which Inhibition does the source give for COc1ccccc1Cn1c(=O)c2sccc2n2c(=O)n(Cc3cccc(C)c3)nc12 here?
**A.** 1.33%

**Q.** How did the Inhibition turn out when CCc1nnc2c(=O)n(CC(=O)Nc3cc(Cl)ccc3Cl)c3ccccc3n12 was run?
**A.** 2.89%

**Q.** How did the Inhibition turn out when CCc1nnc2c(S(=O)(=O)N(Cc3cccc(OC)c3)c3ccc(F)cc3)cccn12 was run?
**A.** 3.42%

**Q.** How did the Inhibition turn out when COc1ccc(N(Cc2ccc(C)cc2)S(=O)(=O)c2ccc3nnc(C)n3c2)cc1 was run?
**A.** 4.08%

**Q.** For COc1cc(NC(=O)CSc2nnc3c(=O)n(-c4cccc(F)c4)ccn23)cc(OC)c1, which Inhibition is on record?
**A.** 13.47%

**Q.** Which Inhibition does the source give for COc1cccc(Oc2nccn3c(=O)n(CC(=O)NC4CCCCC4)nc23)c1 here?
**A.** -1.29%

**Q.** For COc1ccc(CNC(=O)CSc2nnc3c4cc(-c5ccc(C)cc5)nn4ccn23)cc1, which Inhibition is on record?
**A.** 1.16%

**Q.** Which Inhibition does the source give for Cc1nnc2ccc(S(=O)(=O)N(Cc3ccccc3F)c3cccc(Cl)c3)cn12 here?
**A.** -0.66%

**Q.** With CCOc1ccccc1NC(=O)Cn1nc2c(Oc3cccc(OC)c3)nccn2c1=O as the molecule, how does the Inhibition read?
**A.** 0.7%

**Q.** CCOc1ccc(-n2ccn3c(SCC(=O)c4ccc(OC)cc4)nnc3c2=O)cc1 was tested. Which Inhibition did it give?
**A.** 0.38%

**Q.** With CC(C)Cn1c(=O)c2sccc2n2c(=O)n(Cc3ccc(Br)cc3)nc12 as the molecule, how does the Inhibition read?
**A.** -2.24%

**Q.** How did the Inhibition turn out when CC(C)CCn1c(=O)c2sccc2n2c(=O)n(CC(=O)NC(C)C)nc12 was run?
**A.** -0.52%

**Q.** How did the Inhibition turn out when CCOC(=O)c1cccc(NC(=O)CSc2nnc3ccc(C(=O)Nc4cccc(F)c4)cn23)c1 was run?
**A.** 0.96%

**Q.** Cc1ccc(NC(=O)Cn2nc3c(Oc4ccccc4)nccn3c2=O)c(Br)c1 was tested. Which Inhibition did it give?
**A.** 0.27%

**Q.** How did the Inhibition turn out when COc1ccccc1-n1ccn2c(SCC(=O)Nc3ccc(C)cc3C)nnc2c1=O was run?
**A.** 2.45%

**Q.** For CCCCc1ccc(NC(=O)CSc2nnc3c4cc(-c5ccc(C)cc5)nn4ccn23)cc1, which Inhibition is on record?
**A.** 0.26%

**Q.** How did the Inhibition turn out when Cc1ccc(-c2ccc3nn(CC(=O)Nc4cccc(Cl)c4)c(=O)n3n2)cc1C was run?
**A.** 0.61%

**Q.** For CC(C)Cn1c(=O)c2sccc2n2c(=O)n(CC(=O)N(C)c3ccccc3)nc12, which Inhibition is on record?
**A.** -0.55%

**Q.** With Cc1ccc(-c2ccc3nn(CC(=O)Nc4ccc(Cl)c(C(F)(F)F)c4)c(=O)n3n2)cc1C as the molecule, how does the Inhibition read?
**A.** 5.4%

**Q.** Cc1ccc(Cn2c(=O)c3ccccc3n3c(=O)n(CC#N)nc23)cc1 was tested. Which Inhibition did it give?
**A.** -0.23%

**Q.** With COc1ccc(C)cc1NC(=O)Cn1nc2ccc(SCc3ccc(Cl)cc3)nn2c1=O as the molecule, how does the Inhibition read?
**A.** 31.09%

**Q.** For O=C(Cn1nc2ccc(SC3CCCCC3)nn2c1=O)Nc1ccc2c(c1)CCC2, which Inhibition is on record?
**A.** 2.83%

**Q.** With Cc1nnc2ccc(S(=O)(=O)N(Cc3cccc(F)c3)c3ccc(F)cc3)cn12 as the molecule, how does the Inhibition read?
**A.** 1.87%

**Q.** For Cc1ccc(-c2ccc3nnc(CCC(=O)NCc4cccc(Br)c4)n3n2)cc1, which Inhibition is on record?
**A.** 1.13%

**Q.** With CCOC(=O)c1ccccc1NC(=O)Cn1nc2c(Oc3ccccc3)nccn2c1=O as the molecule, how does the Inhibition read?
**A.** 0.37%

System: Cryptococcus neoformans
Details: Concentration 32 ug.mL-1; ASSAY_TEST Inhibition of Fungal Growth; detection method Resazurin; Absorption (OD600-OD570); plate type 384well; NBS; CORNING #3640

**Q.** Which Inhibition does the source give for CCOc1ccc(-n2ccn3c(SC(C)C(=O)Nc4ccc5c(c4)OCCO5)nnc3c2=O)cc1 (stereo not given) here?
**A.** -16.53%

**Q.** For CC(C)NC(=O)Cn1nc2nc(Nc3ccc(F)cc3)ccn2c1=O, which Inhibition is on record?
**A.** -10.27%

**Q.** How did the Inhibition turn out when COc1ccc(-n2ccn3c(-c4ccc([N+](=O)[O-])cc4)nnc3c2=O)cc1Cl was run?
**A.** -13.11%

**Q.** Which Inhibition does the source give for CCc1ccc(NC(=O)Cn2nc3ccc(SC(C)(C)C)nn3c2=O)cc1 here?
**A.** -17.5%

**Q.** COc1cccc(CNC(=O)CSc2nnc3c4cc(-c5ccc(C)cc5)nn4ccn23)c1 was tested. Which Inhibition did it give?
**A.** -12.58%

**Q.** For COc1ccc(C)cc1NC(=O)Cn1nc2c(N3CCSCC3)nc3ccccc3n2c1=O, which Inhibition is on record?
**A.** -24.78%

**Q.** Cc1nnc2c(=O)n(CC(=O)Nc3cccc(Br)c3)c3ccccc3n12 was tested. Which Inhibition did it give?
**A.** -11.02%

**Q.** For CCOc1ccc(NC(=O)Cn2nc3c4cc(-c5ccc(Cl)cc5)nn4ccn3c2=O)cc1, which Inhibition is on record?
**A.** -14.66%

**Q.** CCCN(C)c1nccn2c(=O)n(CC(=O)Nc3ccc(F)cc3)nc12 was tested. Which Inhibition did it give?
**A.** -8.83%

**Q.** For COc1cccc(-n2ccn3c(SCC(=O)c4cc(C)ccc4C)nnc3c2=O)c1, which Inhibition is on record?
**A.** -12.08%

**Q.** COc1cc(NC(=O)Cn2nc3c(Oc4ccccc4)nccn3c2=O)cc(OC)c1OC was tested. Which Inhibition did it give?
**A.** -9.79%

**Q.** Which Inhibition does the source give for COC(=O)c1ccc(Cn2nc3ccc(S(=O)(=O)N4CCCCCC4)cn3c2=O)o1 here?
**A.** -5.87%

**Q.** With COc1cccc(Cn2nc3n(CCC(=O)NC4CCCCC4)c(=O)c4ccccc4n3c2=O)c1 as the molecule, how does the Inhibition read?
**A.** -13.5%

**Q.** COc1ccccc1-n1ccn2c(SCc3ccccc3C)nnc2c1=O was tested. Which Inhibition did it give?
**A.** -12.54%

**Q.** Which Inhibition does the source give for Cc1nnc2ccc(S(=O)(=O)N(CC(=O)OC(C)(C)C)c3ccc4c(c3)OCO4)cn12 here?
**A.** -4.94%

**Q.** With COc1ccccc1Cn1c(=O)c2sccc2n2c(=O)n(Cc3cccc(C)c3)nc12 as the molecule, how does the Inhibition read?
**A.** -25.61%

**Q.** For CCc1nnc2c(=O)n(CC(=O)Nc3cc(Cl)ccc3Cl)c3ccccc3n12, which Inhibition is on record?
**A.** -19.25%

**Q.** CCc1nnc2c(S(=O)(=O)N(Cc3cccc(OC)c3)c3ccc(F)cc3)cccn12 was tested. Which Inhibition did it give?
**A.** -6.42%

**Q.** For COc1ccc(N(Cc2ccc(C)cc2)S(=O)(=O)c2ccc3nnc(C)n3c2)cc1, which Inhibition is on record?
**A.** -1.52%

**Q.** For COc1cc(NC(=O)CSc2nnc3c(=O)n(-c4cccc(F)c4)ccn23)cc(OC)c1, which Inhibition is on record?
**A.** -8.34%

**Q.** With COc1cccc(Oc2nccn3c(=O)n(CC(=O)NC4CCCCC4)nc23)c1 as the molecule, how does the Inhibition read?
**A.** -8.14%

**Q.** COc1ccc(CNC(=O)CSc2nnc3c4cc(-c5ccc(C)cc5)nn4ccn23)cc1 was tested. Which Inhibition did it give?
**A.** -27.11%

**Q.** With Cc1nnc2ccc(S(=O)(=O)N(Cc3ccccc3F)c3cccc(Cl)c3)cn12 as the molecule, how does the Inhibition read?
**A.** -11.57%

**Q.** With CCOc1ccccc1NC(=O)Cn1nc2c(Oc3cccc(OC)c3)nccn2c1=O as the molecule, how does the Inhibition read?
**A.** -8.27%

**Q.** How did the Inhibition turn out when CCOc1ccc(-n2ccn3c(SCC(=O)c4ccc(OC)cc4)nnc3c2=O)cc1 was run?
**A.** -12.6%

**Q.** Which Inhibition does the source give for CC(C)Cn1c(=O)c2sccc2n2c(=O)n(Cc3ccc(Br)cc3)nc12 here?
**A.** -27.05%

**Q.** Which Inhibition does the source give for CC(C)CCn1c(=O)c2sccc2n2c(=O)n(CC(=O)NC(C)C)nc12 here?
**A.** -18.15%

**Q.** With CCOC(=O)c1cccc(NC(=O)CSc2nnc3ccc(C(=O)Nc4cccc(F)c4)cn23)c1 as the molecule, how does the Inhibition read?
**A.** -5.2%

**Q.** With Cc1ccc(NC(=O)Cn2nc3c(Oc4ccccc4)nccn3c2=O)c(Br)c1 as the molecule, how does the Inhibition read?
**A.** -6.15%

**Q.** With COc1ccccc1-n1ccn2c(SCC(=O)Nc3ccc(C)cc3C)nnc2c1=O as the molecule, how does the Inhibition read?
**A.** -10.8%

**Q.** With CCCCc1ccc(NC(=O)CSc2nnc3c4cc(-c5ccc(C)cc5)nn4ccn23)cc1 as the molecule, how does the Inhibition read?
**A.** -7.77%

**Q.** For Cc1ccc(-c2ccc3nn(CC(=O)Nc4cccc(Cl)c4)c(=O)n3n2)cc1C, which Inhibition is on record?
**A.** -15.53%

**Q.** Which Inhibition does the source give for CC(C)Cn1c(=O)c2sccc2n2c(=O)n(CC(=O)N(C)c3ccccc3)nc12 here?
**A.** -10.06%

**Q.** Cc1ccc(-c2ccc3nn(CC(=O)Nc4ccc(Cl)c(C(F)(F)F)c4)c(=O)n3n2)cc1C was tested. Which Inhibition did it give?
**A.** -13.03%

**Q.** Which Inhibition does the source give for Cc1ccc(Cn2c(=O)c3ccccc3n3c(=O)n(CC#N)nc23)cc1 here?
**A.** -25%

**Q.** Which Inhibition does the source give for COc1ccc(C)cc1NC(=O)Cn1nc2ccc(SCc3ccc(Cl)cc3)nn2c1=O here?
**A.** -20.73%

**Q.** Which Inhibition does the source give for O=C(Cn1nc2ccc(SC3CCCCC3)nn2c1=O)Nc1ccc2c(c1)CCC2 here?
**A.** -22.07%

**Q.** With Cc1nnc2ccc(S(=O)(=O)N(Cc3cccc(F)c3)c3ccc(F)cc3)cn12 as the molecule, how does the Inhibition read?
**A.** -9.68%

**Q.** Which Inhibition does the source give for Cc1ccc(-c2ccc3nnc(CCC(=O)NCc4cccc(Br)c4)n3n2)cc1 here?
**A.** -54.18%

**Q.** CCOC(=O)c1ccccc1NC(=O)Cn1nc2c(Oc3ccccc3)nccn2c1=O was tested. Which Inhibition did it give?
**A.** -11.47%
